# Screening results from PubChem BioAssay.
# CHX counter: Cycloheximide Counterscreen for Small Molecule Inhibitors of Shiga Toxin; cell reporter, cycloheximide protein synthesis inhibition counterscreen; 12% of 300,000 active; max response, %; in the data active = max response mostly above about 13%, no sharp cut-off; inactive = mostly below about 14%; also: read at 38.3 µM for the half of the compounds with a filed dose; 0% is about no effect
# Pf growth 96h: Primary qHTS for delayed death inhibitors of the malarial parasite plastid, 96 hour incubation; P. falciparum luciferase reporter growth, 96 h; Potency, µM (titrated, usually from 28.7 µM), without a hit: top-dose activity change, negative = inhibition, most hits filed as inhibitors; 6.9% of 320,000 active; AID 504834, 2011; also: potency is read from the fitted curve at half-maximal effect; % is scaled to controls: 0 for no effect and ±100 for the full control effect
#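 Parasite growth measured via integrated firefly luciferase reporter in P. falciparum. Infected erythrocytes at 2% hematocrit, 0.05% parasitemia final were treated 96 hours at 37 C under 5% CO2, and luminescence was read.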
# Pf growth 48h: Primary qHTS for delayed death inhibitors of the malarial parasite plastid, 48 hour incubation; P. falciparum luciferase growth in erythrocytes, 48 h; Potency, µM (highest dose often 28.7 µM), for the others: at the highest dose activity change, negative = inhibition, hits mostly inhibitors; 5.9% of 310,000 active; AID 504832, 2011; also: potency is read from the fitted curve at half-maximal effect; % is scaled to controls: 0 for no effect and ±100 for the full control effect
#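 Here the parasites carry a stable luciferase gene and grow inside erythrocytes in Albumax-based RPMI medium with compound for one erythrocytic cycle. Activity is scored as loss of luminescent signal.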
# Shiga toxin inh: A qHTS for Small Molecule Inhibitors of Shiga Toxin; Vero cells, Shiga toxin protein synthesis inhibition reporter; inhibition, % at 38.7 µM; 9.2% of 290,000 active; AID 2315, 2010; in the data active = inhibition mostly above about 28%, no sharp cut-off; inactive = mostly below about 43%; also: 0% is about no effect
# * marks the source's active call; other numbers are inactive results; i = inactive; u = inconclusive; x = no result shown; [ ] = remark or other dose. This is a sample that favours compounds with a hit; in the whole collection about 21% have one here. Unless noted, calls follow the shape of the dose curve; as a rule, active = well fitted inhibition curve with a large enough effect; inconclusive = small, poorly fitted or top-dose-only effect, or another doubt; inactive = no such curve, though single readings can be large or run the other way.
SMILES,CHX counter,Pf growth 96h,Pf growth 48h,Shiga toxin inh
O=C(NC(Cc1ccc(F)cc1)C(=O)O)c1ccccc1 (stereo not drawn),-2.6,x,10.1%,-13.1
O=C(CC(Cc1ccccc1)C(=O)O)Nc1ccc(F)cc1 (stereo not drawn),-2.9,2.33µM*,-16.1%,-6.9
O=C(O)c1cc(S(=O)(=O)N2CCCCC2)ccc1Cl,0.8,u,42.5%,-13.4
CC(=O)Nc1ccccc1OC(=O)N(C)C,-4.8,x,12.6%,-6.5
COc1ccc(OCCOC(=O)c2cccs2)cc1,32.5*,46.9%,60.7%,77.3*
O=C(NCCc1ccc(F)cc1)c1cccc(NC(=O)c2ccccc2)c1,23.2*,u,-11.7%,43.6
Cc1ccc(C2=NN(CC(=O)NCCC(C)C)C(=O)CC2)cc1,-3.8,3.3%,16.1%,23.9
O=C(Nc1cccnc1)c1cc(F)c(F)cc1Cl,-5.6,19.0%,23.7%,-5.0
CC(C)c1ccc(-n2c(O)c(/C=N/NC(=O)c3ccccc3O)c(=O)[nH]c2=S)cc1,32.6*,3.2%,2.6%,47.6*
N#Cc1ccc(NC(=O)Nc2ccc(Cl)cc2)cc1,38.2*,29.1%,u,60.6*
CNCC/C=C1/c2ccccc2CSc2ccccc21,-5.6,u,u,-2.1
CC(=O)c1cc(C#N)c(SCC(=O)OC(C)(C)C)nc1C,18.7*,u,-19.5%,20.0
Cc1ccc(S(=O)(=O)NNC2CC(=O)N(c3ccc(Br)cc3)C2=O)cc1 (stereo not drawn),-5.4,52.1%,10.5%,3.4
COc1ccc(NC(=O)Nc2ccc(Br)c(C)c2)cc1,10.9,14.5%,-23.8%[5.75 µM],30.6*
COCCN(C(=O)COC(=O)C(c1ccccc1)c1ccccc1)c1c(N)n(Cc2ccccc2)c(=O)[nH]c1=O,x,7.38µM*,10.4µM*,x
Cc1ccc(C(=O)c2cn[nH]c2-c2cc(Cl)ccc2O)cc1,-1.3,u,24.1%,7.0
Cc1ccc(S(=O)(=O)N2CCN(C(=O)c3ccco3)CC2)cc1,-4.2,-3.9%,-5.4%,-5.6
CC(C)ON(CC(=O)NO)S(=O)(=O)c1ccc(-c2ccccc2)cc1,-4.9,x,x,-19.5
COCCCn1nnnc1SCC(=O)Nc1ccc2c(c1)OCCO2,9.1,13.1µM*,32.7%,16.4
COc1ccccc1-c1ccc(/C=C2/C=C(C)OC2=O)o1,-1.8,u,u,13.4
O=C(Nc1cccnc1)Nc1ccc(F)c(Cl)c1,14.5*,17.5%,u,26.0
CC(C)Cc1cc(C(=O)N2CCCC(C(=O)c3cc(F)ccc3F)C2)no1 (stereo not drawn),12.7,4.65µM*,7.4%,5.4
Cc1ccc(NC(=O)Nc2ccc(F)c(Cl)c2)cc1,30.5*,-6.1%,-72.5%,81.6*
Nc1ccc(C(=O)N/N=C/c2ccccc2)cc1,40.9*,38.7%,111.5%,108.4*
Cc1nc2cc3nc(C)sc3cc2s1,36.3*,121.6%,151.3%,109.2*
SMILES,CHX counter,Pf growth 96h,Pf growth 48h,Shiga toxin inh
CCCc1ccc(OCc2ccccc2)c2c(=O)cc(C(=O)OCC)oc12,-2.6,33.6%,-2.4%,2.9
Cc1cc(=O)[nH]c2nnc(-c3ccc(Cl)cc3)n12,-0.2,81.5%,x,20.7
CCc1c(C)sc(NC(=O)c2cc(-c3ccc(O)cc3)on2)c1C#N,-6.2,-33.9%,x,-21.6
C=CCNc1nc(C(=O)OCC(=O)c2ccc(Cl)cc2)cs1,x,9.4%,-28.2%,x
CCOC(=O)c1c(N)n[nH]c1-c1ccc(OC)cc1,2.3,x,-17.5%,-11.9
CCOC(=O)c1sc2nccc(N(C)C)c2c1N=CNOCc1ccccc1,15.9*,u,x,21.1
CCc1ccc(OCC(=O)O/N=C(\N)c2ccncc2)cc1,62.1*,u,53.6%,76.1*
Cc1ccc(S(=O)(=O)N2CCN(C(=O)c3ccc(COc4ccccc4)o3)CC2)cc1,x,9.28µM*,11.7µM*,x
c1nc(N2CCCCC2)c2[nH]cnc2n1,-5.4,13.1µM*,-8.0%,-13.7
c1ccc(CCCc2nc(-c3ccccn3)no2)cc1,45.8*,u,141.4%,62.2*
CCOC(=O)/C(C#N)=C1/C=CN(c2ccccc2)C=N1,4.2,x,60.7%,49.4
